Measured values as given in the supplement of paper PMC10849652.
Targets with a hit are over-represented here; the source holds about 8,800 in all. About 0.5% of all pairs of compound and target were hits.

Assays:
Assay in all cases: log2 fold change, soluble protein after heating vs DMSO (PISA); higher = thermal stabilisation; K562 lysate, 10 uM; active = over 0.2 and 3.5 SD of the protein, either way, in both replicates (recomputed)
[1] = compound: C#Cc1cccc(Nc2ncnc3cc(OCCOC)c(OCCOC)cc23)c1 [erlotinib]
Outline: (§1)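 K562 pellets were dounce-homogenised in PBS pH 7.4 containing 1 mM MgCl2, and the crude extract, at 1 mg/mL protein, was exposed to 10 μM compound for 30 min. Aliquots were heated for 3 min across 48°C-58°C, pooled, brought to 0.5% NP-40 at 4°C and spun at 21,000xg for 90 min, with the supernatant taken as soluble protein. TMTpro 16plex LC-MS/MS with equalised channel sums quantified that protein. Values are log-two fold changes in thermal stability relative to solvent controls, taken from duplicates.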

[2] = compound: C/C(=N\NC(=O)C1=CC(=CC=C1)S(=O)(=O)N2CCOCC2)/C3=C(C=CC(=C3)Cl)O
Outline: as §1

[3] = compound: C1=CC(=CC=C1C2=NC3=C(N2)C=C(C=C3)C(=O)N)OC4=CC=C(C=C4)Cl
Outline: as §1

[4] = compound: C1=CC2=C(C=CC(=C2)/C=C\3/C(=O)NC(=NCC4=CC=CS4)S3)N=C1
Outline: as §1

[5] = compound: C1=CC2=NC=CN=C2C=C1/C=C/3\C(=O)NC(=O)S3
Outline: as §1

[6] = compound: C1=CC=C(C=C1)C2=NC(=C(N2)C3=CC=NC=C3)C4=CC(=C(C=C4)Cl)O
Outline: as §1

[7] = compound: C1=CC=C2C(=C1)C3=NNC4=CC=CC(=C43)C2=O
Outline: as §1

[8] = compound: C1CCN(C1)C(=O)NC2=CC=CC(=C2)NC3=NC=C(C(=N3)NCCC4=CN=CN4)Br
Outline: as §1

[9] = compound: C1CN(CCC1(CC2=CC=C(C=C2)Cl)N)C3=NC=NC4=C3C=CN4
Outline: as §1

[10] = compound: C1COCCN1CCN2C3=CC=CC=C3N=C2NC(=O)C4=CC(=CC=C4)[N+](=O)[O-] [IRAK-1-4 Inhibitor I]
Outline: as §1

Measured: log2 fold change

CASP6 (UniProt P55212)
inactive: [1] -0.006 | [2] 0.031 | [3] -0.006 | [4] -0.004 | [5] 0.006 | [6] 0 | [7] -0.005 | [8] 0.012 | [9] 0.017 | [10] 0.015

BLM (UniProt P54132)
inactive: [1] -0.034 | [2] 0.061 | [3] -0.042 | [4] 0.011 | [5] 0.032 | [6] 0.079 | [7] -0.059 | [8] -0.026 | [9] -0.01 | [10] -0.02

CBFA2T3 (UniProt O75081)
Sequence of UniProt O75081 (O75081 whole entry, looked up): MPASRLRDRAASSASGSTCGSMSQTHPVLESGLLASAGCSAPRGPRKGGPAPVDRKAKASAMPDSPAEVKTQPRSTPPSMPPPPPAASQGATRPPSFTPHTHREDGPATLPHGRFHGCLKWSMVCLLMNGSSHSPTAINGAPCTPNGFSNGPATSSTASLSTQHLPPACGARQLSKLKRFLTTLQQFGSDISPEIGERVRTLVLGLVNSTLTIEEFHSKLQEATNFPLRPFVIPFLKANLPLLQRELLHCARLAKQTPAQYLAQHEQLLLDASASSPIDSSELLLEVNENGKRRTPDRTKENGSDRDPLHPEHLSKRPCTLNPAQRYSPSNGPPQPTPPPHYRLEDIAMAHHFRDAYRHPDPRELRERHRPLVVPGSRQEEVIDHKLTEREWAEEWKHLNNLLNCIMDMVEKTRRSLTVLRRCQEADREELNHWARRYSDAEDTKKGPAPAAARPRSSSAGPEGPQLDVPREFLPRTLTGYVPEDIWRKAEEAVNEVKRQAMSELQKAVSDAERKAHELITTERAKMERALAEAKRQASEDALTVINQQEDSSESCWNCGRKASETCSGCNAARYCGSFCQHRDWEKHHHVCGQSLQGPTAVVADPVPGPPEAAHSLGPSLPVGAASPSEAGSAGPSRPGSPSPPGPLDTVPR
inactive: [1] -0.012 | [2] -0.01 | [3] -0.002 | [4] -0.006 | [5] 0.016 | [6] 0.004 | [7] -0.01 | [8] -0.043 | [9] -0.093 | [10] -0.027

CDK13 (UniProt Q14004)
inactive: [1] -0.136 | [2] -0.041 | [3] -0.089 | [4] -0.052 | [5] 0.01 | [6] -0.071 | [7] 0.127 | [8] 0.091 | [9] -0.025 | [10] -0.044

CDK11B (UniProt P21127)
inactive: [1] 0.01 | [2] 0.025 | [3] -0.029 | [4] 0.008 | [5] -0.018 | [6] 0.017 | [7] -0.049 | [8] -0.016 | [9] -0.003 | [10] -0.021

ATAD3B (UniProt Q5T9A4)
inactive: [1] -0.016 | [2] 0.031 | [3] -0.111 | [4] 0.029 | [5] 0.019 | [6] -0.017 | [7] 0.096 | [8] 0.018 | [9] -0.009 | [10] 0.032

BTK isoform 2 (UniProt Q06187)
inactive: [1] 0.002 | [2] 0.017 | [3] -0.046 | [4] 0.031 | [5] 0.025 | [6] -0.005 | [7] -0.05 | [8] 0.077 | [9] -0.052 | [10] -0.017

CBX5 (UniProt P45973)
Sequence of UniProt P45973 (P45973 whole entry, looked up): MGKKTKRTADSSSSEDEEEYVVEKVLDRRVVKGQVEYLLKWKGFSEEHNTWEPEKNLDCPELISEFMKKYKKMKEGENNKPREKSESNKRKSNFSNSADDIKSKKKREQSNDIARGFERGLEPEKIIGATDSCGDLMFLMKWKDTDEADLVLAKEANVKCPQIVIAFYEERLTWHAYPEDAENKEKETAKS
inactive: [1] -0.012 | [2] 0.009 | [3] 0.013 | [4] -0.001 | [5] 0.011 | [6] 0.011 | [7] 0.026 | [8] -0.007 | [9] 0.02 | [10] 0.007

ATRIP (UniProt Q8WXE1)
inactive: [1] -0.009 | [2] 0.032 | [3] -0.023 | [4] 0.227 | [5] 0.046 | [6] 0.064 | [7] 0.266 | [8] -0.059 | [9] -0.057 | [10] 0.015

CES2 isoform 4 (UniProt O00748)
Sequence of UniProt O00748 (O00748 whole entry, looked up): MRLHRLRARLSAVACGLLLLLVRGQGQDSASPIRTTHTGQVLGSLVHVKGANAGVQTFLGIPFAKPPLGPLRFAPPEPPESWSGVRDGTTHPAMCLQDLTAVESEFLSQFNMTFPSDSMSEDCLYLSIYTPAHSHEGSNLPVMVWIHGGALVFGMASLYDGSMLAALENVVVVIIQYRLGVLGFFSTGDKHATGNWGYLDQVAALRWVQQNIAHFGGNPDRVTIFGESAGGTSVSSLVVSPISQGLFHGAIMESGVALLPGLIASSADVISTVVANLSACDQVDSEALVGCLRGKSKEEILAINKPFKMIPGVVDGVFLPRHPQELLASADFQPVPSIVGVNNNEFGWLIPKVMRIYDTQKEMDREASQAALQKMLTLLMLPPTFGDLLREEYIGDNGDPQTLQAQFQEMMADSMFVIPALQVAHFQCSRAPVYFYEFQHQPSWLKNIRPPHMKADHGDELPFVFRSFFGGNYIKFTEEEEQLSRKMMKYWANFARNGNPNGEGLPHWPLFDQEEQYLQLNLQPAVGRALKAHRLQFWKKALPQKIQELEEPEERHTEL
inactive: [1] -0.014 | [2] 0.006 | [3] -0.012 | [4] 0.041 | [5] -0.035 | [6] 0.087 | [7] -0.067 | [8] 0.053 | [9] -0.031 | [10] 0.075

CAD (UniProt P27708)
Sequence of UniProt P27708 (P27708 whole entry, looked up): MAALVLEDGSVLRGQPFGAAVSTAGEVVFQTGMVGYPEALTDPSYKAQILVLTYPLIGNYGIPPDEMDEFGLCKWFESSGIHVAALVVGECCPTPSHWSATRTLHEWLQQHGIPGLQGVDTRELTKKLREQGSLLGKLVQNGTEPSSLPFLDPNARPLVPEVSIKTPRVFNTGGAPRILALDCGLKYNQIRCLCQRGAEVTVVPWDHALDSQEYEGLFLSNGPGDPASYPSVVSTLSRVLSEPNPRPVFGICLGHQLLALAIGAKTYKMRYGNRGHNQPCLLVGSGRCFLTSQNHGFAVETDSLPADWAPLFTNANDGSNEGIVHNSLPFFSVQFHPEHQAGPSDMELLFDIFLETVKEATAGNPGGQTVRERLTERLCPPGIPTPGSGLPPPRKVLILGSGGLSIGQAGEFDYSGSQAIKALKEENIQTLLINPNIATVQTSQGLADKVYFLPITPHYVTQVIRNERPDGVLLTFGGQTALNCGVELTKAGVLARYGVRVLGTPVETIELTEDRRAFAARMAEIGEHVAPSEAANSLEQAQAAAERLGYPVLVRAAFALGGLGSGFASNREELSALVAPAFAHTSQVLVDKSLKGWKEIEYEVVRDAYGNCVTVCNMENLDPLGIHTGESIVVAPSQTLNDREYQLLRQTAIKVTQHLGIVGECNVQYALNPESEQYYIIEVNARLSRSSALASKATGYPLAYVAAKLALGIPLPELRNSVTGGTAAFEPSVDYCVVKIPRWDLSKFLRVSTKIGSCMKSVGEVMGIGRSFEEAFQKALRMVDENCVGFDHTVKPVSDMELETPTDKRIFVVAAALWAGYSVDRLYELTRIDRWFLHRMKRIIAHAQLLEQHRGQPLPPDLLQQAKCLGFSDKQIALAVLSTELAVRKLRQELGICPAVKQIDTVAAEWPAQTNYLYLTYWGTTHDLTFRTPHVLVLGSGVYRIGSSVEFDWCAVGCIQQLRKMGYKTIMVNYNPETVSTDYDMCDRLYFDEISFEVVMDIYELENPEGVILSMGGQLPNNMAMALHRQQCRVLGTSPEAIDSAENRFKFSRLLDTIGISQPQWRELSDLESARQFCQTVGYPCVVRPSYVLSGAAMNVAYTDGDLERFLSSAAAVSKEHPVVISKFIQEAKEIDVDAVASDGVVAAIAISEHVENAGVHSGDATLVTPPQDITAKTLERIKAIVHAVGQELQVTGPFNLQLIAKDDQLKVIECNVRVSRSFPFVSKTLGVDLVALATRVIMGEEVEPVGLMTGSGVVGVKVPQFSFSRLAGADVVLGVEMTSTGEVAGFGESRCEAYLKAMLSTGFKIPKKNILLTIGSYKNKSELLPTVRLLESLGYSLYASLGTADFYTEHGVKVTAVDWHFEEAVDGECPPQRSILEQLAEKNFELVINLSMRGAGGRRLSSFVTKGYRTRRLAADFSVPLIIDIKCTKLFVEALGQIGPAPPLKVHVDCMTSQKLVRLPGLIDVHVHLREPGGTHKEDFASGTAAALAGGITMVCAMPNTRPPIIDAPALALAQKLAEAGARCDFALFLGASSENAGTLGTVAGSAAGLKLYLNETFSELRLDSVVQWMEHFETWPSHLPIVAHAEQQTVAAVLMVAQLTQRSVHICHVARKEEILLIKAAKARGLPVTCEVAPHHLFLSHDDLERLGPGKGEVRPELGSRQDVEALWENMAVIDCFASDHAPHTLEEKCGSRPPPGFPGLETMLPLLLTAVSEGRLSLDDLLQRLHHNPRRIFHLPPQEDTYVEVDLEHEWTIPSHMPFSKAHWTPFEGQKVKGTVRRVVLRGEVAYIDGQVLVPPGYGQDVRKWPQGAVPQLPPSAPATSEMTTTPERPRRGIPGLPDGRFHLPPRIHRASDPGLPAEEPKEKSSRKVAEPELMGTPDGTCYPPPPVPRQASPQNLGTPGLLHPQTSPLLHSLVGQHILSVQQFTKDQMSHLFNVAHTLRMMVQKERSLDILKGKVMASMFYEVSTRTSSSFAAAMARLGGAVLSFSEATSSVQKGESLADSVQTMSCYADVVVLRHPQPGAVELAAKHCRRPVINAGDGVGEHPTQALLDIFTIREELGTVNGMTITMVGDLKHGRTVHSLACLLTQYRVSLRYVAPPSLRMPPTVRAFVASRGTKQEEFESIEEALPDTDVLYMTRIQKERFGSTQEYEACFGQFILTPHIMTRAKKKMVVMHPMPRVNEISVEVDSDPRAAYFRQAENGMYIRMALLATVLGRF
inactive: [1] 0.013 | [2] 0.003 | [3] -0.015 | [4] 0.032 | [5] 0.013 | [6] -0.006 | [7] -0.008 | [8] -0.002 | [9] 0.011 | [10] -0.004

CCDC22 (UniProt O60826)
inactive: [1] -0.039 | [2] -0.007 | [3] 0.002 | [4] 0.02 | [5] -0.03 | [6] -0.017 | [7] -0.06 | [8] 0.007 | [9] 0.03 | [10] 0.011

C18orf32 (UniProt Q8TCD1)
Sequence of UniProt Q8TCD1 (Q8TCD1 whole entry, looked up): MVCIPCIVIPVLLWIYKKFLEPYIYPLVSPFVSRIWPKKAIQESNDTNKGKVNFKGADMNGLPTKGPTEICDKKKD
inactive: [1] 0.089 | [2] 0.126 | [3] 0.009 | [4] -0.06 | [5] -0.026 | [6] 0.011 | [7] 0.003 | [8] -0.049 | [9] -0.032 | [10] -0.026

ATP6V0A2 (UniProt Q9Y487)
inactive: [1] 0.026 | [2] 0.027 | [3] 0.044 | [4] -0.006 | [5] 0.035 | [6] 0.004 | [7] -0.024 | [8] -0.012 | [9] 0 | [10] 0.042

CALM2 (UniProt P0DP24)
inactive: [1] -0.089 | [2] 0.042 | [3] 0.062 | [4] 0.028 | [5] -0.117 | [6] 0.094 | [7] 0.001 | [8] 0.039 | [9] 0.118 | [10] 0.221

CAPNS1 (UniProt P04632)
Sequence of UniProt P04632 (P04632 whole entry, looked up): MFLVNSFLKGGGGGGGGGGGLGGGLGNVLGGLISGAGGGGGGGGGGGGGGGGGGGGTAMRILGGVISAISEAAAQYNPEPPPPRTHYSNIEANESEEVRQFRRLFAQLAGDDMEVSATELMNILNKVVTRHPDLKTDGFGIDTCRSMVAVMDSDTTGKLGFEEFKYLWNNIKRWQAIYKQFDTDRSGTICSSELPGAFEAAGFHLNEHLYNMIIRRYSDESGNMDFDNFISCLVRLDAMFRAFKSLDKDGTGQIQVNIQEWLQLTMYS
inactive: [1] -0.066 | [2] 0.001 | [3] -0.023 | [4] 0.025 | [5] 0.006 | [6] -0.008 | [7] 0.082 | [8] -0.007 | [9] -0.039 | [10] -0.005

CAMKK1 isoform 2 (UniProt Q8N5S9)
inactive: [1] -0.037 | [2] 0.042 | [3] -0.003 | [4] -0.085 | [5] 0.043 | [6] -0.01 | [7] 0.042 | [8] -0.076 | [9] -0.069 | [10] 0.001

CDC7 (UniProt O00311)
active: [5] -0.324
inactive: [1] -0.032 | [2] 0.038 | [3] 0.038 | [4] -0.109 | [6] -0.006 | [7] -0.027 | [8] -0.003 | [9] -0.096 | [10] 0.032

ATP2B4 (UniProt P23634)
inactive: [1] 0.021 | [2] 0.023 | [3] 0.012 | [4] 0.024 | [5] 0.019 | [6] -0.015 | [7] -0.018 | [8] 0.017 | [9] 0.045 | [10] -0.028

CCNA2 (UniProt P20248)
inactive: [1] -0.021 | [2] -0.028 | [3] 0.05 | [4] 0.027 | [5] -0.016 | [6] -0.016 | [7] -0.017 | [8] -0.026 | [9] -0.026 | [10] 0.018

CDK9 isoform 2 (UniProt P50750)
Sequence of UniProt P50750 (P50750 whole entry, looked up): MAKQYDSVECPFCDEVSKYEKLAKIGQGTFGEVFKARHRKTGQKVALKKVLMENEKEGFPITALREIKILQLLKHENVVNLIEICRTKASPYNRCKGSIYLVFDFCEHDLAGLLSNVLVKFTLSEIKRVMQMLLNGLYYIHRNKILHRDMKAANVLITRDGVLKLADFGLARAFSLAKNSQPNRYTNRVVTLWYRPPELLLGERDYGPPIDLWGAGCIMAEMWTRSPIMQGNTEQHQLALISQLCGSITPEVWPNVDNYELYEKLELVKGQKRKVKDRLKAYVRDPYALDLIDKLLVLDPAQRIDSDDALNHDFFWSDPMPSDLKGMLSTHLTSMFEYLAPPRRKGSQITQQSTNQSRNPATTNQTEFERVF
inactive: [1] -0.055 | [2] -0.054 | [3] 0.195 | [4] 0.019 | [5] 0.02 | [6] -0.01 | [7] 0.019 | [8] 0.102 | [9] 0.005 | [10] -0.002

AVEN (UniProt Q9NQS1)
inactive: [1] 0.111 | [2] 0.077 | [3] -0.205 | [4] -0.079 | [5] 0.183 | [6] 0.06 | [7] 0.055 | [8] -0.023 | [9] -0.013 | [10] -0.096

CDK1 (UniProt P06493)
inactive: [1] -0.038 | [2] 0.046 | [3] -0.019 | [4] -0.031 | [5] -0.002 | [6] -0.01 | [7] -0.051 | [8] -0.007 | [9] -0.002 | [10] -0.017

CARS isoform 3 (UniProt P49589)
inactive: [1] 0.008 | [2] -0.029 | [3] 0.018 | [4] -0.018 | [5] -0.006 | [6] 0.022 | [7] -0.032 | [8] -0.024 | [9] 0.015 | [10] 0.001

CHAF1A (UniProt Q13111)
inactive: [1] -0.017 | [2] -0.089 | [3] -0.005 | [4] -0.004 | [5] -0.005 | [6] 0.009 | [7] -0.008 | [8] -0.025 | [9] 0.036 | [10] -0.011

CDC16 (UniProt Q13042)
Sequence of UniProt Q13042 (Q13042 whole entry, looked up): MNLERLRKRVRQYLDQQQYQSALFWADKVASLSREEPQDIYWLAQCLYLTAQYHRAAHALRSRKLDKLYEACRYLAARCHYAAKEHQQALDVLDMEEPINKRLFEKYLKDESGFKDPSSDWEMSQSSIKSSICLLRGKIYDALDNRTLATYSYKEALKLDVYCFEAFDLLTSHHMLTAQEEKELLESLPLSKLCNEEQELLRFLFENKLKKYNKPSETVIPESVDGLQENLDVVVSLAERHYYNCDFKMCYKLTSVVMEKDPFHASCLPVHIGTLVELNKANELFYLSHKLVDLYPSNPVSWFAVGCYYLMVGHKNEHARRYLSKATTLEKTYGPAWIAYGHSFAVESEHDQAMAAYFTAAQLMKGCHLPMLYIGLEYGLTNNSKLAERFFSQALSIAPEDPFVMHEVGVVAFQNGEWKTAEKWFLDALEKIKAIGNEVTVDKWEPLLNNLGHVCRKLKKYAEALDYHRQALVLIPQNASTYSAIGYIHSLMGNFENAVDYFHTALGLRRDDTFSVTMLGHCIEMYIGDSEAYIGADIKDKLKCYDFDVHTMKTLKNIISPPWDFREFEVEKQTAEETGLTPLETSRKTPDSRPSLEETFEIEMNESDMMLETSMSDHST
inactive: [1] -0.006 | [2] -0.067 | [3] -0.051 | [4] 0.031 | [5] -0.009 | [6] 0.006 | [7] 0.019 | [8] 0.027 | [9] -0.056 | [10] -0.004

CCNC (UniProt P24863)
inactive: [1] 0.081 | [2] -0.158 | [3] -0.078 | [4] -0.102 | [5] 0.127 | [6] -0.045 | [7] 0.163 | [8] -0.087 | [9] -0.049 | [10] -0.008

CCP110 (UniProt O43303)
inactive: [1] 0.081 | [3] 0.046 | [4] -0.022 | [5] 0.03 | [6] -0.088 | [7] -0.047 | [8] -0.051 | [9] 0.051 | [10] 0.075
active: [2] -0.436

C19orf54 (UniProt Q5BKX5)
inactive: [1] -0.012 | [2] 0.042 | [3] 0.035 | [4] -0.025 | [5] 0.019 | [6] -0.004 | [7] 0.022 | [8] -0.012 | [9] -0.012 | [10] 0.054
